Laboratory results from PubChem BioAssay (EPA / NIEHS).
Several values for one entry are separate records, joined by “and”; a condition that tells them apart may be missing. Identical values can stand only once. The source holds several records for some structures; these can differ, active in one and inactive in another. Activity calls are given as the source filed them. Rule for the calls: active = hit-call score of the fitted dose curve at least 0.9, where 1 is the maximum; inactive = score below 0.9.

Assay: APR_HepG2_P-H2AX_24hr: Apredica 24-hour HepG2 Assay for H2AX Phosphorylation (AID 2282920)
Settings: high-content imaging, actives raise or lower the signal
Summary of the method: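 HepG2, 24 hr, cpd 0.39–200 uM (10 conc, duplicate), DMSO 0.5% v/v final. Fix 3.7% formaldehyde, Triton X-100 permeabilize, anti-phospho-H2A.x 1:200 + Hoechst 2 ug/mL. Imaged, bidirectional fit vs DMSO.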

SMILES	outcome	AC50
OCCOc1ccccc1	inactive	
CC1(c2ccc(Oc3ccccc3)cc2)OC(=O)N(Nc2ccccc2)C1=O (stereo not drawn)		93.2 µM (active)
CC(C)(C)C(O)C(Oc1ccc(Cl)cc1)n1cncn1 (stereo not drawn)	inactive	
O=S1OCC2C(CO1)C1(Cl)C(Cl)=C(Cl)C2(Cl)C1(Cl)Cl (stereo not drawn)	inactive	
CC(C)OC(=O)Nc1cccc(Cl)c1	inactive	
COP(=S)(OC)Oc1ccc([N+](=O)[O-])cc1	inactive	
O=C(O)C(F)(F)C(F)(F)C(F)(F)C(F)(F)C(F)(F)C(F)(F)C(F)(F)F	inactive	
Cc1[nH]c(=O)n(C(C)(C)C)c(=O)c1Cl	inactive	
O=[N+]([O-])c1c(Cl)c(Cl)c(Cl)c(Cl)c1Cl	inactive	
CCCN(CCOc1c(Cl)cc(Cl)cc1Cl)C(=O)n1ccnc1	inactive	
O=S(=O)(O)C(F)(F)C(F)(F)C(F)(F)C(F)(F)C(F)(F)C(F)(F)C(F)(F)C(F)(F)F	inactive	108 µM (active) [middle of 4 runs]
Oc1cc(Cl)ccc1Oc1ccc(Cl)cc1Cl	inactive	27.9 µM (active) and 45.5 µM (active)
CCC(C)(NC(=O)c1cc(Cl)c(C)c(Cl)c1)C(=O)CCl (stereo not drawn)	inactive	
CNC(=O)Oc1ccccc1OC(C)C	inactive	
CNC(=O)CSP(=S)(OC)OC	inactive	
O=C1c2ccccc2C(=O)N1SC(Cl)(Cl)Cl	inactive	
ClC1C(Cl)C(Cl)C(Cl)C(Cl)C1Cl (stereo not drawn)	inactive	
[2H]C1([2H])[n+]2ccccc2-c2cccc[n+]2C1([2H])[2H]	inactive	
COC(=O)c1ccccc1CS(=O)(=O)NC(=O)Nc1nc(OC)cc(OC)n1	inactive	
CC[C@H](C)[C@H]1O[C@]2(C=C[C@@H]1C)C[C@@H]1C[C@@H](C/C=C(\C)[C@@H](O[C@H]3C[C@H](OC)[C@@H](O[C@H]4C[C@H](OC)[C@@H](O)[C@H](C)O4)[C@H](C)O3)[C@@H](C)/C=C/C=C3\CO[C@@H]4[C@H](O)C(C)=C[C@@H](C(=O)O1)[C@]34O)O2 (tested in a mixture with another compound)	inactive	
CNC(=O)Oc1cccc(N=CN(C)C)c1		106 µM (active)
Clc1ccccc1-c1nnc(-c2ccccc2Cl)nn1	inactive	
Cc1cc(C)nc(NC(=O)NS(=O)(=O)c2ccccc2C(=O)OC2COC2)n1	inactive	
O=C(O)COc1ccc(Cl)cc1Cl	inactive	
COC(=O)c1ccccc1S(=O)(=O)NC(=O)N(C)c1nc(C)nc(OC)n1	inactive	
Oc1ccc(Cl)cc1Cc1ccccc1	inactive	114 µM (active) [middle of 4 runs]

Assay: APR_HepG2_StressKinase_72hr: Apredica 72-hour HepG2 Assay for Stress Kinase (AID 2282921)
Settings: HepG2 stress kinase (phospho-c-Jun) imaging, actives raise or lower the signal
Summary of the method: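 After a 72 h compound treatment spanning 0.39 to 200 uM, formaldehyde-fixed cells are labelled for phosphorylated c-Jun and nuclei, imaged by automated fluorescence microscopy, and activity is fitted in both directions relative to DMSO controls.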

SMILES	outcome	AC50
OCCOc1ccccc1	inactive	
CC1(c2ccc(Oc3ccccc3)cc2)OC(=O)N(Nc2ccccc2)C1=O (stereo not drawn)	inactive	
CC(C)(C)C(O)C(Oc1ccc(Cl)cc1)n1cncn1 (stereo not drawn)	inactive	
O=S1OCC2C(CO1)C1(Cl)C(Cl)=C(Cl)C2(Cl)C1(Cl)Cl (stereo not drawn)	inactive	
CC(C)OC(=O)Nc1cccc(Cl)c1	inactive	
COP(=S)(OC)Oc1ccc([N+](=O)[O-])cc1	inactive	
O=C(O)C(F)(F)C(F)(F)C(F)(F)C(F)(F)C(F)(F)C(F)(F)C(F)(F)F	inactive	
Cc1[nH]c(=O)n(C(C)(C)C)c(=O)c1Cl	inactive	
O=[N+]([O-])c1c(Cl)c(Cl)c(Cl)c(Cl)c1Cl	inactive	
CCCN(CCOc1c(Cl)cc(Cl)cc1Cl)C(=O)n1ccnc1	inactive	
O=S(=O)(O)C(F)(F)C(F)(F)C(F)(F)C(F)(F)C(F)(F)C(F)(F)C(F)(F)C(F)(F)F	inactive	111 µM (active) and 107 µM (active)
Oc1cc(Cl)ccc1Oc1ccc(Cl)cc1Cl	inactive	49.2 µM (active)
CCC(C)(NC(=O)c1cc(Cl)c(C)c(Cl)c1)C(=O)CCl (stereo not drawn)	inactive	
CNC(=O)Oc1ccccc1OC(C)C	inactive	
CNC(=O)CSP(=S)(OC)OC	inactive	
O=C1c2ccccc2C(=O)N1SC(Cl)(Cl)Cl	inactive	
ClC1C(Cl)C(Cl)C(Cl)C(Cl)C1Cl (stereo not drawn)	inactive	
[2H]C1([2H])[n+]2ccccc2-c2cccc[n+]2C1([2H])[2H]	inactive	
COC(=O)c1ccccc1CS(=O)(=O)NC(=O)Nc1nc(OC)cc(OC)n1	inactive	
CC[C@H](C)[C@H]1O[C@]2(C=C[C@@H]1C)C[C@@H]1C[C@@H](C/C=C(\C)[C@@H](O[C@H]3C[C@H](OC)[C@@H](O[C@H]4C[C@H](OC)[C@@H](O)[C@H](C)O4)[C@H](C)O3)[C@@H](C)/C=C/C=C3\CO[C@@H]4[C@H](O)C(C)=C[C@@H](C(=O)O1)[C@]34O)O2 (tested in a mixture with another compound)	inactive	
CNC(=O)Oc1cccc(N=CN(C)C)c1	inactive	
Clc1ccccc1-c1nnc(-c2ccccc2Cl)nn1	inactive	
Cc1cc(C)nc(NC(=O)NS(=O)(=O)c2ccccc2C(=O)OC2COC2)n1	inactive	
O=C(O)COc1ccc(Cl)cc1Cl	inactive	
COC(=O)c1ccccc1S(=O)(=O)NC(=O)N(C)c1nc(C)nc(OC)n1	inactive	
Oc1ccc(Cl)cc1Cc1ccccc1	inactive	113 µM (active) and 122 µM (active) and 34.3 µM (active)
